Test results: PubChem BioAssay (NCI)
The panel holds about 83,000 compounds, 20% with a hit somewhere; the sample as a whole holds those more often.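 A percent growth of 40 corresponds to 60% growth inhibition; 0 means no net growth; -100 means all cells died. Active threshold: below 10.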 Values without a mark were called inactive. Active and inactive are the calls of the source.

What follows are compounds tested on PC-3 prostate (assay: NCI-60 one-dose screen, 48 h (100 = growth as untreated, 0 = no growth, -100 = all killed)). Settings: 10 µM unless noted.
Procedure: Growth inhibition of the PC-3 human tumor cell line is measured as a screen for anti-cancer activity. Cells are grown in 96 well plates and exposed to the test compound for 48 hours. Compounds are tested at a single concentration, which is 10^-5 M for most compounds. The reported endpoint is percent growth (GI% or GIPRCNT), where numbers from 0 - 100% represent growth inhibition, and numbers from -100% - 0 represent cell death. For example, a value of 40 represents 60% growth inhibition. A value of 0 means no net growth occurred over the course of the experiment. A value of -40 indicates 40% of cells at the beginning of the experiment died by the end of the experiment. A value of -100 means all cells are dead at the end of the experiment.
NCI-60 Human Tumor Cell Lines Screen was performed using the standard one-dose NCI protocol, which is described in more detail at https://dtp.cancer.gov/discovery_development/nci-60/default.htm.
Compounds with GIPRCNT values below 10 were considered active. Activity score was based on GIPRCNT using the following formula: […]
Score is 0 for GIPRCNT values of 100 or above, 50 for GIPRCNT values of 0, and 100 for GIPRCNT values of -100.

First: COC(=O)C(CCC(=O)CCl)N1C(=O)c2ccccc2C1=O (stereo not given)
Second: Cc1ccc(S(=O)(=O)NC(CCC(=O)Nc2ccc(Cl)cc2)C(=O)Nc2ccc(Cl)cc2)cc1 (stereo not given)
The growth of the first is higher: 60.3% for the first, 17.8% for the second.

Compared with `O=C(CN1CCN(c2ccccc2)CC1)N1CCN(c2nnc(-c3ccc(Cl)cc3)c(-c3ccc(Cl)cc3)n2)CC1`, `COc1ccc(-c2nnc(SCC(=O)Nc3ccc(C(=O)/C=C/c4ccc(Cl)cc4)cc3)n2-c2ccccc2)cc1` is higher in growth: 26.6% for the first, 87.9% for the second.

Compared with `Oc1[nH]c2ccc(Cl)cc2c1/C=c1/ccc2c(c1)N=C(c1ccc(F)cc1)N=2`, `CN(C)CCOc1nc2c3cccnc3cc(-c3cccc(Cl)c3)c2c2ncccc12` is lower in growth: 48.5% for the first, 22.4% for the second.

Going from `CCCCCNCCCCCNc1cc(OC)cc2cccnc12` to `O=C(CCCCCCc1nc2ccc(Br)cc2[nH]1)NO`, the growth falls from 69.6% to 16.7%.

First: COc1ccc(C(=O)/C=C/c2cn(-c3ccccc3)nc2-c2cccc(Nc3ccnc4cc(Cl)ccc34)c2)cc1
Second: Cc1ccc(-c2nc3ccccc3c(=O)n2/N=C/c2cccc3ccccc23)cc1
The growth of the first is higher: 87.4% for the first, 63.3% for the second.

Compared with `N#Cc1nc(-c2ccc(Cl)cc2)cc(-c2ccc(Nc3nc(N4CCCCC4)nc(N4CCCCC4)n3)cc2)c1N`, `CN1CCN(Cc2ccc(NC(=O)c3cccc(C#Cc4cnc(N)c5ncccc45)c3F)cc2C(F)(F)F)CC1` is lower in growth: 91.6% for the first, 30.7% for the second.

Going from `CCOc1cccc(/C=N/NC(=O)Cc2ccc(Nc3ccnc(C(F)(F)F)c3)cc2)c1O` to `Cc1cc(C)c2c(n1)sc1c(Nc3ccc(OCc4ccccc4)cc3)ncnc12`, the growth rises from 50% to 96.2%.

Compared with `CCc1ccc(-c2ccc(NC3CCCCCC3)nn2)cc1S(N)(=O)=O`, `Fc1ccc(-c2nnc(N3CCOCC3)c3ccccc23)cc1` is higher in growth: 94.4% for the first, 95.8% for the second.

First: CCCCCCCCCCCCCCC(C(=O)OCC)C(=O)OCC
Second: C#CC[C@@H]1C[C@]2(C)[C@H]3CC[C@@H]4[C@H]5C(C(=C)C)CC[C@]5(C(=O)NCCN(CCN)CCN)CC[C@@]4(C)[C@]3(C)CC[C@H]2C(C)(C)[C@H]1OC(C)=O (stereo not given in full)
The growth of the first is higher: 108% for the first, 79.9% for the second.

First: CC1=C(C(=O)Nc2ccc(F)cc2)C(c2ccc(C)cc2)C2=C(CC(C)(C)CC2=O)N1 (stereo not given)
Second: CN1CCN(Cc2ccc(NC(=O)c3cnc(F)c(C#Cc4cnc(N)c5ncccc45)c3)cc2C(F)(F)F)CC1
The growth of the first is higher: 75.3% for the first, 29.9% for the second.

Compared with `Cc1cc(-c2nnc(/C=C/c3ccc4c(c3)OCO4)o2)n[nH]1`, `Cc1cc(C)c2c(n1)sc1c(Nc3ccc(Cl)cc3Cl)ncnc12` is lower in growth: 74.3% for the first, 50.9% for the second.

First: C=CCOc1c(Br)cc(Br)cc1Br
Second: Nc1nc(N)c2cc(CNc3ccc(Cl)c(Cl)c3)ccc2n1
The growth of the first is higher: 65.8% for the first, 22.5% for the second.

Going from `CN1CCN(Cc2ccc(NC(=O)c3cncc(C#Cc4ncc5cnccn45)c3)cc2C(F)(F)F)CC1` to `CN(C)CCOc1nc2c3ccncc3cc(-c3cccc(Cl)c3)c2c2cnccc12`, the growth falls from 54.9% to 30.1%.

First: Cc1ccc(N2C3c4ccccc4N(S(=O)(=O)c4ccc(C)cc4)C2c2ccccc2N3S(=O)(=O)c2ccc(C)cc2)cc1
Second: Cc1n(Cc2ccc3ccccc3n2)cc[n+]1Cc1ccc2ccccc2c1
The growth of the first is higher: 90.4% for the first, 10.4% for the second.

Compared with `Cc1ccc(/C=C/C(=N/N=C(N)N)c2ccccc2)cc1`, `COc1ccc(Sc2[nH]c(C=O)c3ccccc23)cc1` is higher in growth: 19% for the first, 45% for the second.

Going from `ClCc1cccc(CSc2ncnc3c2ncn3Cc2cccc(CCl)c2)c1` to `COc1ccc2[nH]cc(/C=C3\C(=O)Nc4ccccc43)c2c1`, the growth falls from 49.8% to 45.3%.

Compared with `CC(C)N=C1CCCC1C(=S)SSC(=S)C1CCCC1=NC(C)C` (stereo not given), `Cc1nn(-c2ccc(Cl)cc2)c(=O)n1CCN1CCOCC1` is higher in growth: 47.4% for the first, 80.8% for the second.

For `CN(C)c1ccc(N2Cc3ccccc3OC3=C2C(=O)c2c(O)ccc(O)c2C3=O)cn1`, the growth was -4.29% (active).
`CC[C@H](Nc1nc(N)nc(N)c1Cl)c1nc2cccc(NCc3ccc(C(=O)NO)cc3)c2c(=O)n1-c1ccccc1` was tested, and the growth was -57.2% (active).
`N#Cc1c(NN)n(C2OC(CO)C(O)C2O)c2ncnc(N)c12` (stereo not given) was tested, and the growth was 6.48% (active).
In the case of `CCN(CC)c1ccc2nc3c4ccccc4c(=O)cc-3n(-c3ccccc3)c2c1`, the growth is reported as 6.03% (active).
`NCCCOc1cc2ccccc2cc1C(=O)NCCCOc1cc2ccccc2cc1C(=O)Nc1ccc(Cl)cc1O` was tested, and the growth was -86.1% (active).
In the case of `CCN(CC)c1ccc(C(=N)c2ccc(N(C)C)cc2)cc1`, the growth is reported as 5.51% (active).
